From PubChem BioAssay (EPA / NIEHS)
Results filed as inconclusive are left out. Activity calls are given as the source filed them. The calls were made as follows, unless noted: active = hit-call score of the fitted dose curve at least 0.9, where 1 is the maximum; inconclusive = response in the unintended direction; inactive = score below 0.9.

How the values were obtained:
[1] = biological target: human Peroxisome Proliferator-activated Receptor alpha (PPARa), PPARA (gene 5465) (UniProt Q07869); test: ATG_PPARa_TRANS: Attagene TRANS-FACTORIAL HepG2 Assay for human Peroxisome Proliferator-activated Receptor alpha (PPARa) (AID 2283001);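 as to AC50: potency for gain of reporter signal over DMSO so agonist or activator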
Procedure, shortened: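 Cells (HepG2) are transfected with multiple reporter transcription units, exposed to chemical for 24 h, then total RNA is reverse-transcribed and amplified. Labelled products are quantified by capillary electrophoresis; induction is referenced to DMSO.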

[2] = biological target: human Retinoic Acid Receptor beta (RARb), RARB (gene 5915) (UniProt P10826); test: ATG_RARb_TRANS: Attagene TRANS-FACTORIAL HepG2 Assay for human Retinoic Acid Receptor beta (AID 2283004)
Procedure, shortened: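 HepG2, transient MRTU transfection, NR–Gal4 chimera, 24 h treatment; RT-PCR plus CE fluorescence detection of reporter mRNA; gain of signal vs DMSO.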

[3] = biological target: Peroxisome proliferator-activated receptor gamma (Homo sapiens) (UniProt P37231); test: ATG_PPARg_TRANS: Attagene TRANS-FACTORIAL HepG2 Assay for human Peroxisome Proliferator-activated Receptor-gamma (PPARg) (AID 2283007)
Procedure, shortened: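 Transient transfection of HepG2 with GAL4-UAS-driven reporter units; chemical dosing 24 h; total RNA → oligo(dT) RT → PCR with reporter primers → 6-FAM primer extension → HpaI digest 2 h 37 C → capillary electrophoresis. Positive direction vs DMSO.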

[4] = biological target: Nuclear receptor subfamily 1 group I member 2 (Homo sapiens) (UniProt O75469); test: ATG_PXR_TRANS: Attagene TRANS-FACTORIAL HepG2 Assay for human Pregnane X Receptor (PXR) (AID 2283008)
Procedure, shortened: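 Transient HepG2 transfectants carrying multiplexed reporter transcription units; PXR activity read through a Gal4 chimera. 24 h exposure. RT-PCR/CE fluorescence; upward curve fit referenced to DMSO.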

[5] = biological target: human RAR-related Orphan Receptor beta (RORb), RORB (gene 6096) (UniProt Q92753); test: ATG_RORb_TRANS: Attagene TRANS-FACTORIAL HepG2 Assay for human RAR-related Orphan Receptor beta (RORb) (AID 2283010)
Procedure, shortened: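 Transfect HepG2 with multiple GAL4-UAS reporter transcription units; dose chemicals for 24 h; isolate RNA, reverse-transcribe and PCR-amplify reporter sequences; label, digest and resolve fragments by capillary electrophoresis; fit increases relative to DMSO.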

[6] = biological target: human RAR-related Orphan Receptor gamma (RORg), RORC (gene 6097) (UniProt P51449); test: ATG_RORg_TRANS: Attagene TRANS-FACTORIAL HepG2 Assay for human RAR-related Orphan Receptor gamma (RORg) (AID 2283011)
Procedure, shortened: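 Activity is scored as increase in GAL4-UAS reporter mRNA over DMSO, detected by fluorescent RT-PCR and capillary electrophoresis in HepG2 cells transiently expressing a RORg-Gal4 chimera, 24 h after dosing.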

[7] = read-out: Intercellular Adhesion Molecule 1 (ICAM1), ICAM1 (gene 3383); test: BSK_3C_ICAM1: BioMAP Diversity Plus: 3C Assay for Intercellular Adhesion Molecule 1 (ICAM1) Biomarker Activity (AID 2283003; active = hit-call score of the fitted dose curve at least 0.9, where 1 is the maximum; inactive = score below 0.9); settings: primary human endothelial cells (HUVEC); actives raise or lower the signal
Procedure, shortened: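 Chemicals are dosed onto primary human umbilical vein endothelium (3C system). After 24 h, ICAM-1 is measured by ELISA, and responses are fitted bidirectionally relative to DMSO.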

[8] = BSK_3C_Proliferation: Cell Proliferation Assessment in the BioMAP Diversity Plus: 3C Assay (AID 2283006; active = hit-call score of the fitted dose curve at least 0.9, where 1 is the maximum; inactive = score below 0.9); settings: primary human endothelial cells (HUVEC)
Procedure, shortened: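 Cells (human umbilical vein endothelial, sub-confluent) receive test chemical; after 48 h they are fixed in 10% trichloroacetic acid, stained with 0.1% SRB and read at 560 nm. Activity is referenced to DMSO, fitting increases and decreases.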

[9] = biological target: human Retinoic Acid Receptor gamma (RARg), RARG (gene 5916) (UniProt P13631); test: ATG_RARg_TRANS: Attagene TRANS-FACTORIAL HepG2 Assay for human Retinoic Acid Receptor gamma (RARg) (AID 2283009)
Procedure, shortened: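 TRANS format measured activity of exogenous NR-GAL4 fusion (RARg) in transfected HepG2 liver cells after 24 h dosing. Induced reporter RNA was detected by RT-PCR/capillary electrophoresis fluorescence, analysed in the positive direction against DMSO.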

[10] = biological target: Retinoic acid receptor RXR-alpha (Homo sapiens) (UniProt P19793); test: ATG_RXRa_TRANS: Attagene TRANS-FACTORIAL HepG2 Assay for human Retinoid X Receptor alpha (RXRa) (AID 2283012)
Procedure, shortened: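 Measures exogenous chimeric NR-GAL4 activity in transfected HepG2 liver cells after 24 h of dosing. Induced reporter mRNA was detected by RT-PCR with capillary electrophoresis, and gain of signal was analysed against DMSO.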

[11] = biological target: human Retinoid X Receptor beta (RXRb), RXRB (gene 6257) (UniProt P28702); test: ATG_RXRb_TRANS: Attagene TRANS-FACTORIAL HepG2 Assay for human Retinoid X Receptor beta (RXRb) (AID 2283013)
Procedure, shortened: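 Chimeric receptor-Gal4 activity was assessed in transiently transfected human HepG2 cells after 24 h exposure. Transcripts from GAL4-UAS reporters were quantified by fluorescent RT-PCR and capillary electrophoresis, with DMSO as negative control and baseline.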

[12] = biological target: human Thyroid Receptor alpha (THRa1), THRA (gene 7067) (UniProt P10827); test: ATG_THRa1_TRANS: Attagene TRANS-FACTORIAL HepG2 Assay for human Thyroid Receptor alpha (THRa1) (AID 2283014)
Procedure, shortened: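 First, HepG2 cells receive multiple GAL4-UAS reporter units and the chimeric receptor. They are then dosed for 24 h, after which RNA is reverse-transcribed, amplified, labelled, HpaI-cut and sized by capillary electrophoresis; gain relative to DMSO is scored.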

[13] = read-out: E-selectin (Homo sapiens) (UniProt P16581); test: BSK_3C_Eselectin: BioMAP Diversity Plus: 3C Assay for Eselectin Biomarker Activity (AID 2283015; active = hit-call score of the fitted dose curve at least 0.9, where 1 is the maximum; inactive = score below 0.9;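 also: cell surface E-selectin protein quantified by ELISA 24 h after dosing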); settings: primary human endothelial cells (HUVEC); actives raise or lower the signal
Procedure, shortened: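 Human vascular endothelium from umbilical vein is exposed to test chemicals for 24 h. E-selectin levels are read by ELISA and compared with DMSO controls.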

[14] = read-out: Interleukin-1 alpha (IL1a), IL1A (gene 3552); test: BSK_BE3C_IL1a: BioMAP Diversity Plus: BE3C Assay for Interleukin-1 alpha (IL1a) Biomarker Activity (AID 2283016; active = hit-call score of the fitted dose curve at least 0.9, where 1 is the maximum; inactive = score below 0.9); settings: primary human bronchial epithelial cells; actives raise or lower the signal
Procedure, shortened: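 Signal from IL-1a ELISA, taken 24 h after chemical dosing of human bronchial epithelial cells, is compared with DMSO as baseline using bidirectional curve fitting.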

[15] = read-out: Monocyte Chemoattractant Protein-1 (MCP1), CCL2 (gene 6347); test: BSK_4H_MCP1: BioMAP Diversity Plus: 4H Assay for Monocyte Chemoattractant Protein-1 (MCP1) Biomarker Activity (AID 2283018; active = hit-call score of the fitted dose curve at least 0.9, where 1 is the maximum; inactive = score below 0.9); settings: primary human endothelial cells (HUVEC); actives raise or lower the signal
Procedure, shortened: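 Endothelial cells from umbilical vein were treated with test chemical, then after 24 h MCP-1 levels were quantified by ELISA; endpoint values came from bidirectional fitting with DMSO as baseline of activity.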

[16] = read-out: Human Leukocyte Antigen - DR isotype (HLADR), HLA-DRA (gene 3122); test: BSK_3C_HLADR: BioMAP Diversity Plus: 3C Assay for Human Leukocyte Antigen - DR isotype (HLADR) Biomarker Activity (AID 2283019; active = hit-call score of the fitted dose curve at least 0.9, where 1 is the maximum; inactive = score below 0.9;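 also: ELISA of cell-surface HLA-DR on HUVEC 24 h after dosing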); settings: primary human endothelial cells (HUVEC); actives raise or lower the signal
Procedure, shortened: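 Endothelial cells from human umbilical vein are treated with test chemical; after 24 h, HLA-DR levels are measured by ELISA. Data are fitted in both directions using DMSO as the baseline.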

[17] = read-out: Interleukin-8 (IL8), CXCL8 (gene 3576); test: BSK_3C_IL8: BioMAP Diversity Plus: 3C Assay for Interleukin-8 (IL8) Biomarker Activity (AID 2283020; active = hit-call score of the fitted dose curve at least 0.9, where 1 is the maximum; inactive = score below 0.9); settings: primary human endothelial cells (HUVEC); actives raise or lower the signal
Procedure, shortened: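 Endothelial primary cells of human umbilical vein origin are dosed with chemical; after 24 h the IL-8 biomarker is measured by ELISA, and concentration–response is fitted in both directions versus DMSO.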

[18] = biological target: human Peroxisome Proliferator-activated Receptor delta (PPARd), PPARD (gene 5467) (UniProt Q03181); test: ATG_PPARd_TRANS: Attagene TRANS-FACTORIAL HepG2 Assay for human Peroxisome Proliferator-activated Receptor delta (PPARd) (AID 2283002)
Procedure, shortened: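 HepG2 cells transiently transfected with multiplexed GAL4-UAS reporter units and exogenous chimeric NR-Gal4 proteins; 24 h compound exposure. Reporter mRNA measured by RT-PCR, 6-FAM labelling, HpaI digestion and capillary electrophoresis; gain of signal versus DMSO.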

[19] = biological target: human Vitamin D Receptor (VDR), VDR (gene 7421) (UniProt P11473); test: ATG_VDR_TRANS: Attagene TRANS-FACTORIAL HepG2 Assay for human Vitamin D Receptor (VDR) (AID 2283022)
Procedure, shortened: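 Fluorescence of labelled reporter cDNA fragments, resolved by capillary electrophoresis, gives mRNA induction after 24 h treatment of HepG2 cells carrying transfected Gal4-fusion reporter units. Activity is fitted in the positive direction with DMSO as baseline.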

[20] = biological target: Retinoic acid receptor alpha (Homo sapiens) (UniProt P10276); test: ATG_RARa_TRANS: Attagene TRANS-FACTORIAL HepG2 Assay for human Retinoic Acid Receptor alpha (RARa) (AID 2283005)
Procedure, shortened: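 HepG2 cells transiently transfected with multiple reporter units expressing chimeric RARα-GAL4 fusion, with GAL4-UAS-driven reporters. After 24 h compound exposure, reporter mRNA induction quantified by RT-PCR and capillary electrophoresis with fluorescent labeling; gain-of-signal fitted relative to DMSO control.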

Measured: AC50

Chain of human Peroxisome Proliferator-activated Receptor alpha (PPARa), PPARA (gene 5465) (Q07869 whole entry, looked up): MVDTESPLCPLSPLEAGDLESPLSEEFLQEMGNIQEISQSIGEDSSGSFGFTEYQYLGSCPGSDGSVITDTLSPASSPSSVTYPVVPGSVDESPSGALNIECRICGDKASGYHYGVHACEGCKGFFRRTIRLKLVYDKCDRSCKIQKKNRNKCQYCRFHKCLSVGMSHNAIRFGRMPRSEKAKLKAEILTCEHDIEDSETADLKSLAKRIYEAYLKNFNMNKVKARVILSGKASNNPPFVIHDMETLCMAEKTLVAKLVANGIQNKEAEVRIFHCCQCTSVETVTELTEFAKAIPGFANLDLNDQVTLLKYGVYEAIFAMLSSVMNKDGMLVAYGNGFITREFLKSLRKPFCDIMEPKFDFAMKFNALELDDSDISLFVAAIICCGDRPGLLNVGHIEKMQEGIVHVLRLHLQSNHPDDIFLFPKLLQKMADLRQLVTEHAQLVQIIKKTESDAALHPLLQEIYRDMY
Chain of Retinoic acid receptor RXR-alpha (Homo sapiens) (P19793 whole entry, looked up, the tested form may be a part): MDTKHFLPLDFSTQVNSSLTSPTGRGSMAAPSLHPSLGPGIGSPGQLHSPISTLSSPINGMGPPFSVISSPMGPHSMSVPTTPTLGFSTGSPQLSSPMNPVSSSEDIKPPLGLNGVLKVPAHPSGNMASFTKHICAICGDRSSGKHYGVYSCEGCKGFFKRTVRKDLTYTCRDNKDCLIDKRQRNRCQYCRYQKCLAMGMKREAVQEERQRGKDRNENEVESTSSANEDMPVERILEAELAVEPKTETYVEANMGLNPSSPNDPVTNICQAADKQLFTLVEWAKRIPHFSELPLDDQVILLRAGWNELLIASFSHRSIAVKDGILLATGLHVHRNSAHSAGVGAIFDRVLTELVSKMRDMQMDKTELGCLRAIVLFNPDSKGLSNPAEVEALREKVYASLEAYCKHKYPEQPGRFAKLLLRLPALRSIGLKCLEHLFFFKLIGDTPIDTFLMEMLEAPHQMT
Chain of human Retinoic Acid Receptor gamma (RARg), RARG (gene 5916) (P13631 whole entry, looked up, the tested form may be a part): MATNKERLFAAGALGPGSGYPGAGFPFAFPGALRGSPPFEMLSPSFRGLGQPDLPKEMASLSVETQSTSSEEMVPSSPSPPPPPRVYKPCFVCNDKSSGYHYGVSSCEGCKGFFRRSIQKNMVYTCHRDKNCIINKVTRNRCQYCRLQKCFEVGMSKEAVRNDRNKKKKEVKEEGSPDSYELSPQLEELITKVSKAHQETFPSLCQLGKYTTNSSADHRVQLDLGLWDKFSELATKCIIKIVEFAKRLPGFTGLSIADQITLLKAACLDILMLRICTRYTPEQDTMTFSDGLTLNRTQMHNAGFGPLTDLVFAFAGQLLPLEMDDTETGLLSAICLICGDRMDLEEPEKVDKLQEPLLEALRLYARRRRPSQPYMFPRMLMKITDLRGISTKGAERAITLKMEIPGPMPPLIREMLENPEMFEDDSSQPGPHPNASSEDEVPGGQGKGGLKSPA
Chain of E-selectin (Homo sapiens) (P16581 whole entry, looked up): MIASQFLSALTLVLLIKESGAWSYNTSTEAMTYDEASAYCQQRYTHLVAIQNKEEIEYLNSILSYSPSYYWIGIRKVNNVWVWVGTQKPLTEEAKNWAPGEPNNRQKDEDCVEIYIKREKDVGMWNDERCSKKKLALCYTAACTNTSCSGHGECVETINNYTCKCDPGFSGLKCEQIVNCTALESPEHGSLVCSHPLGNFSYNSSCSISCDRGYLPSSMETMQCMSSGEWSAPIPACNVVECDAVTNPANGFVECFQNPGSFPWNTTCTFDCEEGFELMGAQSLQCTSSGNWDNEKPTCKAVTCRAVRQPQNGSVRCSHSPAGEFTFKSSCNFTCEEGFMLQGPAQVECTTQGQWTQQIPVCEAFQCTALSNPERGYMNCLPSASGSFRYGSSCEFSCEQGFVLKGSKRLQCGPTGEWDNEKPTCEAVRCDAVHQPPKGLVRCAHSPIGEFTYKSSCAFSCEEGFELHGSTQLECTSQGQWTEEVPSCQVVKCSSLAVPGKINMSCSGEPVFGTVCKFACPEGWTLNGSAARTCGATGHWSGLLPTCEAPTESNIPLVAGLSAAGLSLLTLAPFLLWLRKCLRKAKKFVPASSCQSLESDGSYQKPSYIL
Chain of Peroxisome proliferator-activated receptor gamma (Homo sapiens) (P37231 whole entry, looked up, the tested form may be a part): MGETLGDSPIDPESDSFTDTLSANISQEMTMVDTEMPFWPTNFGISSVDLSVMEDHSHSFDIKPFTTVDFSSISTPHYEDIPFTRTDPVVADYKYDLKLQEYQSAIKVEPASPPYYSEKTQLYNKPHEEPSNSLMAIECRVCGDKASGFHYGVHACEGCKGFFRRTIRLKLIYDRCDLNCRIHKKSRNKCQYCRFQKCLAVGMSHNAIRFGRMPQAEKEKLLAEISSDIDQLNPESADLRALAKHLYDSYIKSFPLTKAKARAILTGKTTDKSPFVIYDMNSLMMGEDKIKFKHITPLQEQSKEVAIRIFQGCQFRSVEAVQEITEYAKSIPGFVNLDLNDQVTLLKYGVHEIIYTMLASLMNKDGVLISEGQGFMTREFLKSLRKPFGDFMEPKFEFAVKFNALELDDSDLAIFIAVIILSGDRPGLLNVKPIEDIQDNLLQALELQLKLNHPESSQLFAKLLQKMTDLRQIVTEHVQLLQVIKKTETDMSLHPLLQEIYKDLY
Chain of human RAR-related Orphan Receptor beta (RORb), RORB (gene 6096) (Q92753 whole entry, looked up, the tested form may be a part): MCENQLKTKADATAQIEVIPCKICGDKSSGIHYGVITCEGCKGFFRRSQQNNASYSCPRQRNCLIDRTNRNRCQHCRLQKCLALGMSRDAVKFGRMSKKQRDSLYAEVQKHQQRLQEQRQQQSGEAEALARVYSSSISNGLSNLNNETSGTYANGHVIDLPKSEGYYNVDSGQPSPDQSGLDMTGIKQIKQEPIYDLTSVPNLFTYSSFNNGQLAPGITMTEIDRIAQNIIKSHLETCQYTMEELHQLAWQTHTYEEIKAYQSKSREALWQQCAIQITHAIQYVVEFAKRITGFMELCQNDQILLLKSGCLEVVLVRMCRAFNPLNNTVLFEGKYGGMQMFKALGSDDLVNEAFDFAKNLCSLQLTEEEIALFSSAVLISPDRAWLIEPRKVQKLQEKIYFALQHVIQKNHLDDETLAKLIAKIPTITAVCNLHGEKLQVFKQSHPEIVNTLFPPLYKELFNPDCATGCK
Chain of human Retinoic Acid Receptor beta (RARb), RARB (gene 5915) (P10826 whole entry, looked up, the tested form may be a part): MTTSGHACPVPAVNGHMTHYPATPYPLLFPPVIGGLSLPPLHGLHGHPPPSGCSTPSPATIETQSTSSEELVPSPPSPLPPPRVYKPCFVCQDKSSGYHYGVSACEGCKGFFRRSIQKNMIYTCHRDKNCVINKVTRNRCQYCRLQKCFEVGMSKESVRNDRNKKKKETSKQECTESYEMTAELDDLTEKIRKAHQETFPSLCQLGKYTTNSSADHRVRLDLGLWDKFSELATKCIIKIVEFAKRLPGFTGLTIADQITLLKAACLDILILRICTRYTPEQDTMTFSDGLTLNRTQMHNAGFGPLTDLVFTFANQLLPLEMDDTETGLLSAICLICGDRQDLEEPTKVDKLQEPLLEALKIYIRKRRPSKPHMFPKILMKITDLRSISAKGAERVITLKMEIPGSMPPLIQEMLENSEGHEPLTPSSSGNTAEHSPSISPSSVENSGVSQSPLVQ
Chain of Nuclear receptor subfamily 1 group I member 2 (Homo sapiens) (O75469 whole entry, looked up, the tested form may be a part): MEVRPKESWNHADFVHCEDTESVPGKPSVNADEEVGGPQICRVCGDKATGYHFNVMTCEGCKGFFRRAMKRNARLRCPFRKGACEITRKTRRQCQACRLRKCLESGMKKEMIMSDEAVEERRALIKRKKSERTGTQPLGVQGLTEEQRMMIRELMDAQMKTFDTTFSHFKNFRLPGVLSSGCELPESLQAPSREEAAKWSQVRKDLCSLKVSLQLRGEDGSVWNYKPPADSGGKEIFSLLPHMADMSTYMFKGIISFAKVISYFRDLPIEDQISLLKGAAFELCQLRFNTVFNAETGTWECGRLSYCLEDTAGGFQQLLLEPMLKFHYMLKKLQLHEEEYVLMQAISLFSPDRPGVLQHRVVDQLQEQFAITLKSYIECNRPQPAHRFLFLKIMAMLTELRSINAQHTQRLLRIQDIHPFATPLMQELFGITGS
Chain of human Vitamin D Receptor (VDR), VDR (gene 7421) (P11473 whole entry, looked up, the tested form may be a part): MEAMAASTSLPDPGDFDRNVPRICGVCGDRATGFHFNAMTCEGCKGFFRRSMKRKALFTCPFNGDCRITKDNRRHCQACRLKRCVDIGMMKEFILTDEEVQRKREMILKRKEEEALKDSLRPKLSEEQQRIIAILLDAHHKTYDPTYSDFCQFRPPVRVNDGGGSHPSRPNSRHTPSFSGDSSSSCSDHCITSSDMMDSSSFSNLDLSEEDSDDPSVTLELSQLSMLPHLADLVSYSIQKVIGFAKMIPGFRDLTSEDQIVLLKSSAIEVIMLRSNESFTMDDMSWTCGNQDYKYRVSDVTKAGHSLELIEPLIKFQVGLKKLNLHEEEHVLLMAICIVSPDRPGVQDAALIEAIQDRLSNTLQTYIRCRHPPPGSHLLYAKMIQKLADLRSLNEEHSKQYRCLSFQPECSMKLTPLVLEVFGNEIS
Chain of human Retinoid X Receptor beta (RXRb), RXRB (gene 6257) (P28702 whole entry, looked up, the tested form may be a part): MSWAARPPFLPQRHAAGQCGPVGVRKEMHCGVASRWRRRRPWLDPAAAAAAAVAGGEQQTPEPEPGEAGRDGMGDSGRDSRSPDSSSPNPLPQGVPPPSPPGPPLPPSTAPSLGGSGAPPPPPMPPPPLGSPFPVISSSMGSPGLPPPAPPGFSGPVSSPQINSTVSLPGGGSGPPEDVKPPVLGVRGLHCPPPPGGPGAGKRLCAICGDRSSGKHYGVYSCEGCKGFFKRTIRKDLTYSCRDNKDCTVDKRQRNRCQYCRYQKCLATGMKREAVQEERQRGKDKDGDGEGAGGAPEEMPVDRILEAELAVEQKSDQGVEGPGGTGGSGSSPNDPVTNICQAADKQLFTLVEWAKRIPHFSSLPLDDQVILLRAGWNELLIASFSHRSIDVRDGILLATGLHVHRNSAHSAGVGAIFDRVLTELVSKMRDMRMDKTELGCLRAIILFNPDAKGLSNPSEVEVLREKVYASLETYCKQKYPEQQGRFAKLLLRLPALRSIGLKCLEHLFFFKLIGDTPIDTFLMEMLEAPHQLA

CCCc1ccc(OC)cc1
inactive: [1] | [2] | [3] | [4] | [5] | [6]

c1ccc2c(c1)ccc1cc3c(ccc4ccccc43)cc12
inactive: [1] | [7] | [8] | [4] | [9] | [5] | [6] | [10] | [11] | [12] | [13] | [14] | [15] | [16] | [17]

N#CCc1ccc(Cl)cc1Cl
inactive: [1] | [18] | [3] | [4] | [10] | [11] | [19]

O=C1C(N(CO)C(=O)NCO)N(CO)C(=O)N1CO (stereo not given)
inactive: [1] | [2] | [20] | [3] | [9] | [5] | [6] | [11]

CCC(C)C=O (stereo not given)
inactive: [1] | [18] | [4] | [5] | [6] | [10] | [19]

CC/C=C\CCOC(=O)CCCCC
inactive: [1] | [2] | [20] | [4] | [10] | [11]

CC=CCO
inactive: [1] | [2] | [4] | [9] | [6] | [10] | [11] | [12] | [19]

CN1C(=O)N(C)C(O)C1O (stereo not given)
inactive: [1] | [7] | [8] | [10] | [11] | [13] | [14] | [15] | [16] | [17]

O=[N+]([O-])c1ccc(CO)cc1
inactive: [1] | [18] | [4] | [5] | [10] | [11] | [12]

Cc1ccc(C(C)(C)C)cc1
inactive: [1] | [2] | [4] | [5] | [6] | [10] | [12]

O=C1CCCCCCCCCCC(=O)OCCO1
inactive: [1] | [2] | [20] | [3] | [4] | [9] | [5] | [10] | [11]

COCCOCCOCCOCCOC
inactive: [1] | [18] | [4] | [10] | [19]

CC1=NC(C)OC1C (stereo not given)
inactive: [1] | [2] | [20] | [3] | [10]
active: [4] 19.8 µM

CCCCCCCC/C=C\CCCCCCCC(=O)O
active: [1] 21.8 µM | [18] 100 µM | [3] 18.8 µM | [11] 68 µM
inactive: [4] | [10] | [12]

COC(=O)/C=C/C(C)=C\C=C\C(C)=C\C=C\C=C(C)\C=C\C=C(C)\C=C\C(=O)O
inactive: [1] | [18] | [4] | [5] | [10] | [19]
